Screen size: about 48,000 compounds; about 13,000 (27%) showed an effect of 50% or more. This is one part of the list.
Tested on: Wolbachia pipientis
Test: Anti-Wolbachia Cell-Based Screen
Type: functional
Parameters: scale not given: in the data most compounds retested in dose-response had high values
Conditions: 5 µM

SMILES	Percent Effect
COc1cc(C)cc(C(C(=O)O)N(C)CCN2CCCC2)c1OC (stereo not given)	-1.945%
COC(=O)c1cccn1C1CCN(C(=O)c2ccc(C)cc2O)CC1	105.5%
CN(C)CC(=O)N1CCC2(CCc3ccc(-c4ccncc4)cc32)CC1.O=C(O)C(F)(F)F.O=C(O)C(F)(F)F	-5.921%
COc1ccc(-c2n[nH]c(C)c2CC(=O)NCC2CCOCC2)cc1	94.98%
CCOCC1CN(S(=O)(=O)C2CC2)Cc2nn(C)cc21 (stereo not given)	-10.65%
CCO[C@@H]1CCN(C(=O)c2ccnnc2)[C@@H]1Cc1cnn(C)c1	-9.757%
O=C(O)C(F)(F)F.c1coc(CN2CCc3onc(Cn4cccc4)c3C2)c1	-0.2735%
Cc1ccc(S(=O)(=O)N(C)Cc2nccs2)cc1N(C)C	7.403%
O=C1NCCN1C1CCN(Cc2nc(-c3ccc(F)cc3)no2)CC1	108.3%
COc1c(NC(=O)N(C)CCOc2ccc(F)cc2)c(C)nn1C	-9.317%
Cc1noc(C)c1CN1CCC2(CC1)CC(Oc1cccnc1)CO2.O=C(O)C(F)(F)F (stereo not given)	0.1924%
Cc1ccc(S(=O)(=O)N2CSCC2C(=O)N(C)C2CC2)cc1Cl (stereo not given)	4.535%
CCc1ncc2c(n1)CN(c1nccc(C3CCCC3)n1)C2	14.73%
O=C(NC1CCCC1)c1n[nH]c2c1CNCC2	-11.08%
CCOc1cc(=O)n2c(c1C(=O)OCc1cccc(C)c1)CCCC2	85.47%
Cc1ccc(CC(=O)N2CCOC(c3ncc(CN(C)C)[nH]3)C2)s1 (stereo not given)	104.7%
CS(=O)(=O)N[C@@H]1CCN(Cc2cccs2)[C@H]1Cc1cccnc1	-19.82%
N#Cc1ccc(N2CCCN(CC(=O)N3CCOCC3)CC2)cc1	-7.861%
CN(C)C(=O)N1CCCC(C(=O)N(C)Cc2cnc(N)nc2)C1 (stereo not given)	11.15%
Cc1cc(C)c2nc(CN3CC[C@@H](O)C3)cc(O)c2c1	-21.84%
CC(C)(C)c1cnc(CN2C(=O)CC3(CCSC3)C2=O)o1 (stereo not given)	-9.013%
CS(=O)(=O)N[C@@H]1CCN(Cc2ccncc2)[C@H]1Cc1cccnc1	-7.843%
CN1C[C@H]2CN(Cc3cccc(OC(F)(F)F)c3)CCN2C1=O	-0.9762%
Cc1ccc(C(N)c2cccs2)cc1 (stereo not given)	13.29%

SMILES	Percent Effect
CCOc1cccc2c1OCC(C(=O)NS(=O)(=O)c1c(C)noc1C)=C2	100.1%
CC(=O)NCCNC(=O)c1cnc(-c2ccccc2)nc1	-5.417%
CCn1ncc2c1CCCC2NCc1csc(COC)n1 (stereo not given)	6.958%
Cc1ccc(CNC(=O)c2c[nH]nc2NC(=O)C2CCC2)cc1	4.147%
Cc1nn(CCO)cc1CN1CCCC1c1nc2c(C)cccc2[nH]1 (stereo not given)	-6.904%
CC(NCc1ccc(OCC(N)=O)cc1)c1ccc2c(c1)CCCC2 (stereo not given)	-9.081%
COCCN(Cc1ccccc1)C(=O)c1csc(-c2nnc[nH]2)n1	98.7%
NC(=O)NCC1CCCCN1C(=O)c1cccc(Cl)c1 (stereo not given)	109.7%
CNC(=O)c1cc2c(nc1NCC1CC1)CCN(c1ccncn1)CC2.O=C(O)C(F)(F)F	-1.556%
COCC1Cn2nnc(-c3cnn(C)c3)c2CN1Cc1ccco1.O=C(O)C(F)(F)F (stereo not given)	-7.435%
CC(C(=O)O)N1CC2(CCC1=O)CCN(CCSc1ccccc1)CC2 (stereo not given)	-16.96%
N#Cc1cccc(NC(=O)N[C@H](CO)c2ccccc2)c1	-16.24%
COc1c(C)cnc(CNC(=O)CCOCC(C)C)c1C	11.08%
CCC(=O)N1CCN(C(=O)Nc2ccccc2-c2cccs2)CC1	-6.486%
CSCCNC(=O)c1ccc(OC2CCN(CC(C)(C)C)CC2)c(Cl)c1	-14.62%
CCN1CCCC(CN(C)c2nccc(-c3ccc(C)nc3C)n2)C1 (stereo not given)	89.59%
C=C(C)CN1CCC(Nc2nc(C)ns2)CC1	3.989%
Cc1cccc(CN2CC3(CCN(Cc4ccco4)CC3)OCC2=O)n1.O=C(O)C(F)(F)F.O=C(O)C(F)(F)F	121.1%
Cc1noc(C)c1C(=O)N1CC[C@H]2C[C@@H](c3nccs3)O[C@@H]2C1	-4.112%
CCc1nc(N)nc(N(C)Cc2nncn2CCOC)c1C	-4.118%
O=C(CCOc1ccccc1Cl)N1CCN(c2cnccn2)CC1	81.46%
O=C(c1cnc(C2CC2)s1)N1CCCC1Cn1cccn1 (stereo not given)	124.9%
O=C(Nc1ccc(-n2cncn2)nc1)N(CC1CCOC1)C1CC1 (stereo not given)	3.822%
O=C(NCc1cccnc1)C1=NOC2(CCN(C3CCOCC3)C2)C1 (stereo not given)	-2.233%

SMILES	Percent Effect
COc1ccc2c(c1)CN(Cc1nc3ccsc3c(=O)[nH]1)CC2	-2.354%
O=C(c1ccc2cc[nH]c2c1)N1CCCN(Cc2cscn2)CC1	102.9%
CCc1noc(C(C)N(C)CC(=O)Nc2cccc(C)n2)n1 (stereo not given)	0.4126%
O=C1NC2(CCc3ccccc31)CCN(C(=O)c1ccncc1)C2 (stereo not given)	94.99%
O=C(NCC1(N2CCOCC2)CCSC1)Nc1cn[nH]c1 (stereo not given)	6.407%
Cn1ccnc1CN1CCN(Cc2ccccc2)[C@@H]2CS(=O)(=O)C[C@@H]21	89.31%
CC(CNC(=O)c1cc(-n2cccn2)ccn1)Cn1ccnc1 (stereo not given)	-5.602%
Cc1cc(Cl)ccc1S(=O)(=O)NCC(C)N1CCN(C)CC1 (stereo not given)	0.8605%
COc1ccc(CCNC(=O)N2CCCC(c3nncn3C)C2)cc1 (stereo not given)	95.68%
COC[C@@]12CC[C@@H](N3CCOCC3)C[C@H]1CCN(c1ccc(Cl)cn1)C2	-5.579%
CCN(C(=O)Cc1ccc(NCc2ncc[nH]2)cc1)c1ccccc1	-2.92%
CCN(Cc1ccccc1)C(=O)CN1CCCCC1Cn1cncn1 (stereo not given)	-8.051%
COc1c(C)cnc(CN(C)C(=O)c2ccccn2)c1C	13.08%
NC(=O)CSc1ccccc1NCc1nc(C2CC2)no1	-3.279%
CC1CCN(C(=O)[C@@H]2C[C@H]3OCC[C@H]3N(Cc3ccoc3)C2)CC1.O=C(O)C(F)(F)F	-6.203%
CNC(=O)c1noc(CN2CC[C@](C)(O)[C@H](C)C2)n1	23.29%
CSc1cc2c(cc1NC(=O)NCC(C)(C)C(N)=O)OCCO2	-12.99%
COc1ccc(CNC(=O)CCN2CCOC(C(F)(F)F)C2)cc1 (stereo not given)	-3.399%
Cc1cc(CN(C)C(=O)NC(C)Cc2ccc(O)cc2)no1 (stereo not given)	12.34%
O=C1NC(c2ccccc2)=N[C@@]12CC[C@@H]1CN(Cc3cccnc3)C[C@@H]12	0.6919%
Cc1cc(C(=O)NCC2CCS(=O)(=O)C2)ccc1NC(=O)c1ccco1 (stereo not given)	105.8%
CCn1ncc2c1CCCC2NCc1ccc(OC)c(C)c1 (stereo not given)	-3.93%
CNC(=O)[C@@H]1CCO[C@@H]2CCN(C3CCOCC3)C[C@@H]21.O=C(O)C(F)(F)F	-5.14%
CCn1c(C2CCCN(Cc3ccnc4ccccc34)C2)nn(C)c1=O (stereo not given)	0.7157%

SMILES	Percent Effect
Cc1ccsc1C(=O)N1CCCn2nnc(Cn3cccn3)c2C1	-8.648%
Cc1nc(N2CCCC2)nc2c1CN(C(=O)NC(C)C)CC2	102.9%
O=C1CCc2cc(S(=O)(=O)NC(=O)c3ccc4c(c3)CCO4)ccc2N1	-17.2%
CCOc1ccc(S(=O)(=O)NCCc2ccc(N(C)C)cc2)cc1F	9.493%
Cc1noc(CN2CCN(CCS(C)(=O)=O)CC2)n1	-3.839%
O=c1[nH]c(N2CCOCC2)nc2c1CN(Cc1cccnc1)CC2	111.6%
CCCC(=O)N1CCc2c(CNS(C)(=O)=O)cncc2C1.Cl	100.5%
Cc1cnn(C2CN(CC(O)c3ccccc3)C2)c1 (stereo not given)	7.133%
CCN(CC)C(=O)NC(C)c1ccc(Oc2cccnc2)c(F)c1 (stereo not given)	111%
O=C(CN(Cc1cccnc1)CC1CCCO1)Nc1ccc(F)cc1 (stereo not given)	-1.761%
CCOCCNCc1cc(O)c2cc(C)ccc2n1	-3.741%
COc1c(C)cnc(CN2CCC(C(=O)N(C)C)CC2)c1C	2.904%
CC(C)CC(CCO)CNC(=O)N1CCCC1(C)C (stereo not given)	-11.2%
CCCN1CCc2[nH]cnc2C12CCN(C(=O)Cn1ccnc1C)CC2	-4.185%
O=C(c1cc2c(s1)CCC2)N1CCN(c2cnccn2)CC1	87.73%
CN(C)C(=O)N1CCC(C2C(=O)Nc3ccccc32)CC1 (stereo not given)	-38.16%
Cl.OC[C@H]1CC[C@]2(CC1)CN(Cc1ccccc1F)Cc1ccccc1O2	-7.813%
CC1(C)OCC2(CO1)CN(C(=O)c1ccccc1Cl)C2	5.486%
CCN(Cc1ccco1)C(=O)Nc1cc(C(F)(F)F)c[nH]c1=O	8.276%
O=C(O)C(F)(F)F.O=C(O)C(F)(F)F.c1cncc(C2COC3(CCN(Cc4nccs4)CC3)C2)c1 (stereo not given)	106.4%
Cc1nn(C)c(N(C)C)c1CNCCC(=O)NC1CCCC1	122.8%
COc1ccc(Cl)cc1CS(=O)(=O)CC(=O)N(C)Cc1ccccc1F	-1.573%
Cc1cc(C(=O)Nc2ccn(CCCN3CCCC3)n2)no1	96.67%
